# This is a sample that favours compounds with a hit; in the whole collection about 16% have one here.
# miR-21 act – qHTS Assay for Modulators of miRNAs and/orActivators of miR-21; HeLa miR-21 FLuc reporter, luciferase, 48 h; Potency, µM (titrated, usually from 38.3 µM), inactives show at the top dose activity change, positive = activation, most hits filed as activators; 340,000 tested, under 10 active; AID 2288, 2010;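 note: % of control where 0% means no effect; miR-21 action dims this reporter so a rising signal means less miR-21 action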
#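 Luminescence from a firefly luciferase reporter carrying a miR-21 binding site downstream, stably expressed under a CMV promoter in HeLa cells that make miR-21 endogenously, reports miRNA modulation after 48 h compound exposure up to approximately 40uM final.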
# TDP1 block – qHTS Assay for Inhibitors of Tyrosyl-DNA Phosphodiesterase (TDP1); actives 0.28% (n = 350,000); recombinant TDP1, AlphaScreen DNA substrate cleavage; Tyrosyl-DNA phosphodiesterase 1 (Homo sapiens), Q9NUW8; Potency, µM (series often up to 130 µM), without a hit: at the top dose activity change, negative = inhibition, hits mostly inhibitors; note: potency is the fitted concentration of half-maximal effect; % is set by controls: 0 for no effect and ±100 for the full control effect; nearly all actives have a fitted effect of over 40% in size
# Target sequence (Q9NUW8 whole entry, looked up): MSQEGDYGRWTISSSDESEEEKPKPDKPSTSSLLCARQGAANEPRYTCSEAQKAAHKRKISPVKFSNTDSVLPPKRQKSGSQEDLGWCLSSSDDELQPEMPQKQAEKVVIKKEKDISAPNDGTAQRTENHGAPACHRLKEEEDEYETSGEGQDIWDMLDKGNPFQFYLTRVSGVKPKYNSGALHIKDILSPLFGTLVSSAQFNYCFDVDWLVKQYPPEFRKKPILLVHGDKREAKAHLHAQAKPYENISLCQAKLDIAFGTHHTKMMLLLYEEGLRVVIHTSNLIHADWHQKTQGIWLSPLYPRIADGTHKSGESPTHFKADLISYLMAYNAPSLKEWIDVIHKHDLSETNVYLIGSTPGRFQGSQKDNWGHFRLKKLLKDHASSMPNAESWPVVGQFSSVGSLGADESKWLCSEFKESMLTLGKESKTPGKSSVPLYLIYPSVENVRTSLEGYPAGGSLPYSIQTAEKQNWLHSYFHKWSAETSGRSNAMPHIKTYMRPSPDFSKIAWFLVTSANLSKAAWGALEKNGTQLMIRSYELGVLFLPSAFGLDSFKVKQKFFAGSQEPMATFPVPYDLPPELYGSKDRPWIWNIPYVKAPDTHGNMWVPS
#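 Tdp1 1 nM final; 15 min RT w/ cpd; substrate 15 nM, 5 min; beads 10 ug/ml, 10 min; AlphaScreen read. Neg ctrl: no enzyme.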
# uPA generation – qHTS for Inhibitors of Cell Surface uPA Generation; actives 0.31% (n = 330,000); cell surface uPA generation assay, qHTS; Potency, µM (doses to about 38.3 µM), without a hit: at the highest dose activity change, negative = inhibition, actives largely listed as inhibitors; AID 540303, 2011; active = well fitted inhibition curve with a large enough effect; inconclusive = small, poorly fitted or top-dose-only effect; inactive = no such curve, though single readings can be large or run the other way; tested in mouse RAW 264.7 cells; note: potency is the fitted concentration of half-maximal effect; % is set by controls: 0 for no effect and ±100 for the full control effect; nearly all actives have a fitted effect of over 55% in size
# TDP1 cell CPT – qHTS for Inhibitors of human tyrosyl-DNA phosphodiesterase 1 (TDP1): qHTS in cells in presence of CPT. chicken DT40 Tdp1-/-;hTDP1 cells + 20 nM CPT, ATP luminescence, 48 h. Potency, µM (series often up to 46.2 µM), for inactives: at the top dose activity change, negative = growth inhibition, usual class: inhibitors. actives 12% (n = 420,000). AID 686979, 2013; note: potency is the fitted concentration of half-maximal effect; % is set by controls: 0 for no effect and ±100 for the full control effect; nearly all actives have a fitted effect of over 55% in size
#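 Chicken DT40 Tdp1-/- cells complemented with human TDP1, 400 cells/well, exposed to compounds plus 20 nM camptothecin for at least 48 h at 37 C; viability read as ATP content by CellTiter-Glo luminescence.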
# TDP1 cell noCPT – qHTS for Inhibitors of human tyrosyl-DNA phosphodiesterase 1 (TDP1): qHTS in cells in absence of CPT; DT40 Tdp1-/- hTDP1 cells, no CPT, ATP luminescence, 48 h; Potency, µM (top dose mostly 46.2 µM), for the others: at the highest dose activity change, negative = growth inhibition, hits mostly inhibitors; actives 15% (n = 420,000); note: potency is the fitted concentration of half-maximal effect; % is set by controls: 0 for no effect and ±100 for the full control effect; nearly all actives have a fitted effect of over 55% in size
#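 Seeded 400 DT40-hTDP1 cells/well (vehicle DMSO, no 20 nM CPT); pinned compounds; ≥48 hr at 37 °C; CellTiter-Glo luminescence as viability measure.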
# * = called active by the depositor; ? = inconclusive; · = not tested or not shown; ! = not confirmed by another sample; [ ] = another dose, or the depositor's remark. Unless noted, calls come from the whole dose curve; as a rule, active = well fitted curve in the direction sought with a large enough effect; inconclusive = small, poorly fitted or top-dose-only effect, or another doubt; inactive = no such curve, though single readings can be large; an effect the other way counts as inactive or inconclusive.
SMILES,miR-21 act,TDP1 block,uPA generation,TDP1 cell CPT,TDP1 cell noCPT
Cc1ccc(NC(=O)C2CCCN(C(=O)c3cnn(-c4ccccc4)c3-n3cccc3)C2)cc1 (stereo unspecified),11.5%,5.1%,·,14.6µM*,18.4µM*
[O-][Cl+]O,·,6.5%,·,·,·
CCc1cc(-c2cnnn2Cc2ccc3ccccc3c2)ccc1-c1cn(CC(C)C)nn1,·,·,·,25.9µM*,20.6µM*
CC(C)c1ccc(C(c2c(O)c3ccccc3oc2=O)c2c(O)c3ccccc3oc2=O)cc1,·,·,·,-24.6%,?
Cc1ccc(CNC(=O)CCCn2c(=O)c3sccc3n(CC(=O)Nc3c(C)cccc3C)c2=O)cc1,-15.9%,-7.3%,·,-2.2%,-15.5%
COc1ccc(C(=O)NCc2cc3ccccc3n2C)cc1,-39.6%,·,2.2%,-0.1%,-16.9%
CC(=O)OC1CC2(C)C(C(C)=O)CCC2C2CCC3=CC(=O)CCC3(C)C12 (stereo unspecified),·,·,5.1%,?,?
NC(=O)OCCCc1ccccc1,·,6.4%,-5.0%,5.31µM*!,21.1µM*!
COc1ccc(CCNC(=O)N2c3ccccc3Sc3ccccc32)cc1,·,·,-4.6%,?,?
N#Cc1cn(C2OC(CO)C(O)C2O)c2ncnc(N)c12 (stereo unspecified),·,·,-6.0%,0.0146µM*,0.0146µM*
C=C1C(=O)O[C@@H]2C[C@@H](C)[C@@H]3C4OC4C(=O)[C@@]3(C)[C@@H](O)[C@H]12 (stereo partly specified),?,0.0%,96.4%,1.03µM*,0.517µM*
CCCCCn1c(=O)c(C(=O)Nc2ccccc2S(N)(=O)=O)c(O)c2ccccc21,-36.6%,-2.8%,-12.6%,6.51µM*,4.61µM*
CCN1C[C@]2(C)CC[C@H](OC)[C@@]34[C@@H]2[C@H](OC(C)=O)[C@]2(OCO[C@@]25C[C@@H](OC)[C@@H]2C[C@@]3(O)[C@H]5[C@@H]2OC)[C@H]14,·,2.6%[21 µM],·,·,·
COc1ccc2[nH]c(C)c(CCNCc3cn(C)c4ccccc34)c2c1,·,9.8%,4.9%,11.6µM*,9.2µM*
Cc1ccsc1/C=C1\C(=O)NC(=S)N(C)C1=O,-8.7%,2.1%,-24.4%,5.8µM*,3.26µM*
CCCCn1c(=O)c(C(=O)Nc2ccccc2)c(O)c2ccccc21,-7.6%,6.0%,-1.6%,3.66µM*,4.11µM*
Cc1nnc2n1-c1ccc(Cl)cc1C(c1ccccc1Cl)=NC2,·,·,·,-3.4%,-2.9%
CC1N(P(=O)(c2ccccc2)c2ccccc2)CC(O)(c2ccccc2)CC12CC2 (stereo unspecified),·,8.1%,·,·,·
CC(Nc1cc(C)cc(C)c1)=[N+](C)CCNS(=O)(=O)c1ccc(Cl)cc1,-3.4%,0.2%,-0.7%,13µM*,-18.6%
COC(=O)c1cc(NC(=O)Cn2nc(-c3ccccc3)c3c(c2=O)CCCC3)cc(C(=O)OC)c1,7.2%,0.0%,·,?,18.4µM*
CN(Cc1ccc(OC(F)F)cc1)Cc1nc2c(Br)cc(Br)cc2c(=O)[nH]1,-5.9%,2.5%,13.9%,?,16.4µM*
Nc1c2c(nc3sc4c(c13)CCCC4)CCCCC2,-56.5%,2.8%,-6.7%,?,18.4µM*
Cn1c(=O)oc2cc(S(=O)(=O)Nc3cccc([N+](=O)[O-])c3)ccc21,-32.5%,·,2.0%,15.1%,-24.5%
CCCCOP(=O)(OCCCC)C1(C)CC(=O)CC(C)(C)C1 (stereo unspecified),·,·,1.5%,?,-24.6%
CSc1ccccc1C(=O)C1CCCN(Cc2ccncc2)C1 (stereo unspecified),-0.4%,6.1%,0.7%,-21.2%,-14.2%
SMILES,miR-21 act,TDP1 block,uPA generation,TDP1 cell CPT,TDP1 cell noCPT
CN(c1ccc(OCC(=O)N2CCN(C/C=C/c3ccccc3)CC2)cc1)S(=O)(=O)c1cccs1,24.6%,0.0%,-9.5%,13µM*,5.8µM*
CCCCC(=O)N1CCCC(c2nc(-c3cccc(OC)c3)no2)C1 (stereo unspecified),-47.4%,-3.0%,?,?,14.6µM*
CCOC(=O)C1(CCc2ccccc2)CCN(Cc2cccc3c2OCO3)CC1,5.0%,·,-11.1%,?,9.2µM*
CC(=O)N1N=C2C3CCN(CC3)C2C1c1cccc2ccccc12 (stereo unspecified),2.2%,3.9%,-0.9%,-1.1%,-7.7%
CCNC(=O)[C@@H]1O[C@@H](n2cnc3c(N)ncnc32)[C@H](O)[C@H]1O,·,-5.7%[56.1 µM],·,?,?
O=C1C(=O)c2ccccc2-c2ccccc21,?,3.4%,?,0.517µM*,0.581µM*
CCn1c(C)[n+](CC(O)COCC2CC=CCC2)c2ccccc21 (stereo unspecified),15.6%,5.0%,-4.5%,20.6µM*,23.1µM*
COC(=O)[C@@H]1[C@@H](O)[C@@]2(O)c3c(OC)cc(OC)cc3O[C@@]2(c2ccc(OC)cc2)[C@H]1c1ccccc1,·,6.9%[21 µM],·,·,·
CC1CN1c1cc2c(c3c1ccn3C)C1CCC2C1 (stereo unspecified),·,·,·,7.31µM*,8.2µM*
C=CCc1cc(OC)c2c(c1OC)OCO2,·,-1.8%[56.1 µM],·,11.6%,26.8%
CNC(C)C#Cc1ccc2oc3cc(C)c(C)cc3c(=O)c2c1 (stereo unspecified),·,·,?,?,14.6µM*
COc1cccc(C2CC3C(=O)C=CC2N3Cc2ccccc2)c1 (stereo unspecified),-0.5%,7.7%,-5.9%,20.6µM*,16.4µM*
COC(=O)C1=C(c2ccc(F)cc2F)C[C@@H]2CC[C@H]1N2C(=O)NCCCOC(C)C,·,0.1%,5.1%,-5.1%,-17.8%
CCn1ccnc1CN1CCCC(C(=O)c2cccc(C(F)(F)F)c2)C1 (stereo unspecified),6.3%,5.4%,-0.3%,?,25.9µM*
COCc1c(C(=O)N2CCC(c3ccccc3)CC2)cnn1-c1nccc(-c2cc(C)sc2C)n1,·,·,·,-11.2%[9.04 µM],?
Cc1ccc(S(=O)(=O)N2Cc3ccccc3-n3nncc3C2)cc1,·,·,-1.7%,?,?
